Screening data as filed in PubChem.
ERG-DNA inh – ERG Ets/DNA interaction inhibition; AID 624246; Potency, µM (series often up to 76.9 µM), most hits filed as inhibitors; P11308; hit rate 0.028% among 370,000; fluorescence polarization, His-ERG Ets domain / labelled DNA; active = well fitted inhibition curve with a large enough effect in the polarisation, with a control signal flat; inconclusive = small, poorly fitted or top-dose-only effect, or effect the other way, or a change in a side signal; inactive = no such curve, though single readings can be large or run the other way; the % refers to the polarisation;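 note: polarization taken with two DNA probes labelled with fluorescein and Texas red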
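His-tagged ERG Ets domain (1 uM in the protein solution; 300mM KCl, 50mM Tris-HCl, 1mM EDTA, 1mM DTT, pH 7.5) received compound, then a probe mix of 5 nM fluorescein-DNA and 100nM Texas-615-DNA. Fluorescence polarization was read for both dyes.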
Nrf2 activator – activates Nrf2 signaling; AREc32 ARE-luciferase reporter (MCF7-derived line), luminescence, 24 h; Potency, µM (doses to about 46.1 µM), hits mostly activators; hit rate 0.31% among 410,000; note: nearly all actives have a fitted effect of over 65% in size
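ARE-driven firefly luciferase activity in AREc32 cells measured after a 24 hr compound exposure at 37 deg C, using Steady-Glo reagent and a 30 min room-temperature hold.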
Nrf2 inh – blocks Nrf2 signaling; A549 ARE-Fluc reporter, luciferase luminescence, 18-24 h; Potency, µM (titrated, usually from 46 µM), usual class: inhibitors; hit rate 2.1% among 360,000; note: nearly all actives have a fitted effect of over 60% in size
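Concentration-response testing used A549 ARE_Fluc cells at 5000 cells/well. Following an 18-24 h compound incubation, viability was read by fluorescence (Ex 405/Em 525) and luciferase output by luminescence.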
A549 tox – kills or reduces viability of A549 cells in Nrf2 counter-screen | A549 ARE-Fluc cells, CellTiter-Fluor viability, 18-24 h | Potency, µM (doses to about 46 µM), hits mostly inhibitors | hit rate 0.16% among 390,000
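A549 ARE_Fluc cells in 5% FBS OPTI-MEM were exposed to compounds in concentration-response for 18-24 h at 37 deg C. Viability was read by CellTiter-Fluor fluorescence (Ex 405/Em 525) after 30 min, before the luciferase read.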
LDHA block – LDHA (human) enzyme inhibition; P00338; activity change, % (values are at about 110 or 230 µM); purified LDHA, NADH/diaphorase-resazurin fluorescence; stronger effect = lower value; hit rate 0.15% among 480,000; AID 1347041; in the data active = activity change below about -30%; inconclusive = mostly about -25% to -30%
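Human LDH5 (2 nM) was incubated with 0.06 mM NADH and 0.2 mM pyruvate for 5 min at room temperature in Tris pH 7.4. Remaining NADH was coupled through diaphorase/resazurin, and resorufin fluorescence was read at 0 and 20 min.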
12-LOX inh – blocks human arachidonate 12S-lipoxygenase; hit rate 1.1% among 580,000; P18054; purified 12hLO, xylenol orange hydroperoxide absorbance; Potency, µM (top dose mostly 108 µM), usual class: inhibitors
Target sequence (P18054 whole entry, looked up): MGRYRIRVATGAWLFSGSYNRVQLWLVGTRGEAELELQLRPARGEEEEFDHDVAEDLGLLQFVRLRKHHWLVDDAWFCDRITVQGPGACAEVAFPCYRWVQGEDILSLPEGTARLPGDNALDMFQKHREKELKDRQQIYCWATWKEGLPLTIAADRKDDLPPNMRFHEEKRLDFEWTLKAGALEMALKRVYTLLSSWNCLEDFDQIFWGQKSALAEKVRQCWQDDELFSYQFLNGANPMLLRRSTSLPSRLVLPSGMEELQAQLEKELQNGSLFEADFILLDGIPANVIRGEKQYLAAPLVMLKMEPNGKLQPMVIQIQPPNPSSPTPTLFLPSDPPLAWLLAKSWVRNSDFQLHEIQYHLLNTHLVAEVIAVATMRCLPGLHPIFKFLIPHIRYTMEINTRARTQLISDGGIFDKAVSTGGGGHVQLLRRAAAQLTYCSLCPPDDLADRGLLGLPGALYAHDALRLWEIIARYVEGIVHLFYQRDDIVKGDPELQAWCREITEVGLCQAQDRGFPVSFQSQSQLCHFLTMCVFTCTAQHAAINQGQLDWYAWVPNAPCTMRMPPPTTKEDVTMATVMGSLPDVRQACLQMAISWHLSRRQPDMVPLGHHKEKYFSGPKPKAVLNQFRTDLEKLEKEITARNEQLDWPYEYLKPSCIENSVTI
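Purified human 12hLO (150 nM final) in 25 mM Hepes, 0.01% Triton X-100, pH 7.0 was preincubated 15 min at room temperature with compound. Then 40 uM arachidonic acid was added, 30 min. Hydroperoxide was read by Fe-XO absorbance ratio 573/405 nm.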
Of the large screens only hits and unclear results are named; the others gave an inactive call. Rows were chosen to be rich in hits. Some 2.7% of all compounds tested hit in one or more screens of this group. Unless noted, calls come from the whole dose curve; as a rule, active = well fitted curve in the direction sought with a large enough effect; inconclusive = small, poorly fitted or top-dose-only effect, or another doubt; inactive = no such curve, though single readings can be large; an effect the other way counts as inactive or inconclusive.

Cc1cc(=O)oc2cc(OC(C)C(=O)Nc3ccc(S(=O)(=O)NC(C)C)cc3)ccc12 (configuration not stated)	12-LOX inh inconclusive (no result: ERG-DNA inh, Nrf2 activator, Nrf2 inh, A549 tox)
O=C(Oc1ccc2cc(Br)ccc2c1)C(c1ccccc1)c1ccccc1	none (no result: ERG-DNA inh, Nrf2 activator, Nrf2 inh, A549 tox)
O=C(CCc1ccc(F)c(F)c1)N1CC=C(c2c[nH]c3ncccc23)CC1	12-LOX inh inconclusive (no result: ERG-DNA inh, Nrf2 activator, Nrf2 inh, A549 tox)
O=C(CCNc1ccc(Cl)c(C(F)(F)F)c1)c1ccco1	Nrf2 activator inconclusive
Cc1cccc(NC(=O)c2cc(-c3ccco3)nc3ccccc23)n1	12-LOX inh 28µM
Cc1c(C(=O)NCC2COc3ccccc3O2)oc2ccc(S(=O)(=O)N3CCOCC3)cc12 (configuration not stated)	Nrf2 inh 18µM
Cc1ccc(-c2cc(C(=O)Nc3ccc(S(=O)(=O)Nc4onc(C)c4C)cc3)c3ccccc3n2)cc1	12-LOX inh 35µM
CC(C)CNC(=O)C(=O)Nc1ccc2cc[nH]c2c1	12-LOX inh 35µM (no result: ERG-DNA inh, Nrf2 activator, Nrf2 inh, A549 tox)
Cc1cc(N2CCN(c3ccccc3)CC2)n2nc(-c3ccco3)nc2n1	none (no result: ERG-DNA inh, Nrf2 activator, Nrf2 inh, A549 tox)
Nc1nccnc1C(=O)NCc1ccnc(-n2cccn2)c1	12-LOX inh inconclusive (no result: ERG-DNA inh, Nrf2 activator, Nrf2 inh, A549 tox)
C=CCn1c(SCC(=O)Nc2ccc(N3CCOCC3)cc2)nnc1-c1ccco1	none
OC1(CN2CCN(c3cnccn3)CC2)CNCCOC1 (configuration not stated)	12-LOX inh 10µM (no result: ERG-DNA inh, Nrf2 activator, Nrf2 inh, A549 tox, LDHA block)
NC(=O)CC(NC(=O)c1ccccc1)c1ccc(N2CCC(Cc3ccccc3)CC2)c([N+](=O)[O-])c1 (configuration not stated)	Nrf2 inh 10µM, A549 tox inconclusive
O=c1cc(-c2ccccc2Cl)oc2ccc([N+](=O)[O-])c(O)c12	Nrf2 inh inconclusive, A549 tox inconclusive
CCOc1ccc(N(CC(=O)Nc2ccc(C)c(C)c2)S(=O)(=O)c2c(C)noc2C)cc1	Nrf2 inh 13µM
CCN(CC(O)CON=C1c2ccccc2-c2ccccc21)S(=O)(=O)c1ccc(Cl)cc1 (configuration not stated)	Nrf2 inh inconclusive
CCCOc1ccc(C(=O)CCN(C)C)cc1	none (no result: ERG-DNA inh, Nrf2 activator, Nrf2 inh, A549 tox)
CCOc1cc(C(=O)Nc2ccc(-c3cn4cccnc4n3)cc2)cc(OCC)c1OCC	Nrf2 inh inconclusive
COc1nccc(N2CCC(CC(=O)NCc3ccc(F)c(Cl)c3)CC2)n1	none (no result: ERG-DNA inh, Nrf2 activator, Nrf2 inh, A549 tox, LDHA block)
O=C(c1cnccn1)N1CC(=O)N2[C@@H](CO)[C@H](c3ccc(Br)cc3)[C@@H]2C1	12-LOX inh 10µM (no result: ERG-DNA inh, Nrf2 activator, Nrf2 inh, A549 tox, LDHA block)
Cn1c(=O)oc2cc(S(=O)(=O)Nc3cccc(F)c3)ccc21	none
COc1ccc(-n2ncc(C(=O)NCc3ccc4c(c3)OCO4)c2C2CCN(C(=O)OC(C)(C)C)CC2)cc1	Nrf2 inh 16µM
Cc1ccc(F)cc1NC(=O)c1cc(-c2ccc[nH]2)n[nH]1	12-LOX inh 16µM (no result: ERG-DNA inh, Nrf2 activator, Nrf2 inh, A549 tox, LDHA block)
O=C(COC(=O)c1cc([N+](=O)[O-])ccc1Cl)Nc1ccc2c(c1)OC(F)(F)O2	none (no result: ERG-DNA inh, Nrf2 activator, Nrf2 inh, A549 tox)
O=C(CSc1nc2nccnc2c(=O)n1CCc1ccccc1)Nc1ccccc1	none (no result: ERG-DNA inh, Nrf2 activator, Nrf2 inh, A549 tox)
CCc1ccc(OCC2c3cc(OC)c(OC)cc3CCN2C(=S)NCCOC)cc1 (configuration not stated)	none
CN(C)CCCNc1nc(-c2ccccc2)nc2ccccc12	12-LOX inh inconclusive
Cc1nnsc1C(=O)NC1CCCc2c1cnn2-c1cc(F)cc(F)c1 (configuration not stated)	Nrf2 inh inconclusive
CSc1ccc(C(=O)C2CCCN(C(=O)c3nn(C)c(=O)c4ccccc34)C2)cc1 (configuration not stated)	Nrf2 inh 18µM
O=S(=O)(c1ccc2nc(N3CCN(c4ccccc4)CC3)ccc2c1)N1CCCC1	12-LOX inh 3.5µM (no result: ERG-DNA inh, Nrf2 activator, Nrf2 inh, A549 tox)
CCCOC(=O)c1ccc(Nc2nc(C(=O)OCC)nc3ccccc23)cc1	LDHA block -34 (no result: ERG-DNA inh, Nrf2 activator, Nrf2 inh, A549 tox)
COc1ccccc1NC(=O)N(Cc1ccco1)Cc1cc2cc(C)cc(C)c2[nH]c1=O	Nrf2 inh 23.1µM, A549 tox inconclusive
COc1cccc(/C=C/c2ccccn2)c1O	Nrf2 activator 8.9µM
Cc1ccc(-c2cc(C(=O)Nc3ccccc3C(N)=O)c3ccccc3n2)o1	12-LOX inh 6.31µM
